Laboratory results: PubChem BioAssay AID1159580 (chemical genetic matrix, 2015)
In all, about 5,500 compounds went through this assay and about 2,000 (36%) were called active. Not shown: some 18% with an inconclusive outcome. Rule as the data show it: active = normalized growth mostly below about 0.91 (no sharp cut-off); inconclusive = no clear call, values can overlap the other calls; inactive = mostly above about 0.92. Some of the results follow.

Experiment: chemical genetic growth profiling, strain panel (AID 1159580);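 also: tested at 20 µM; growth read once vehicle control cultures reached saturation at 30 °C; 1 = growth at the plate median or of vehicle wells; lower values mean less growth of the strain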
Conditions: S. cerevisiae deletion strains, growth OD

Measured: normalized growth

OC[C@H]1OC([S-])[C@H](O)[C@@H](O)[C@@H]1O.[Au+] (some centres undefined)
active: locus YLR113W, strain HOG1, stronger effect = lower value 1.17 [resistant] | locus YOR270C, strain vph1, stronger effect = lower value 1.27 [resistant]
inactive: locus YAL021C, strain ccr4, stronger effect = lower value 1.03 | locus YAL026C, strain drs2, stronger effect = lower value 1.03 | locus YAL030W, strain snc1, stronger effect = lower value 1.03 | locus YBL061C, strain skt5, stronger effect = lower value 1.02 | locus YBR009C, strain hhf1, stronger effect = lower value 1.02 | locus YBR023C, strain chs3, stronger effect = lower value 1.01 | locus YBR171W, strain sec66, stronger effect = lower value 1.01 | locus YBR231C, strain swc5, stronger effect = lower value 1.02 | locus YBR279W, strain paf1, stronger effect = lower value 1.01 | locus YCL011C, strain gbp2, stronger effect = lower value 1 | locus YCL016C, strain dcc1, stronger effect = lower value 1 | locus YCL069W, strain vba3, stronger effect = lower value 1.01 | locus YCR088W, strain abp1, stronger effect = lower value 1.01 | locus YDL005C, strain med2, stronger effect = lower value 1.02 | locus YDL040C, strain nat1, stronger effect = lower value 1.01 | locus YDR001C, strain nth1, stronger effect = lower value 1 | locus YDR069C, strain doa4, stronger effect = lower value 1.01 | locus YDR137W, strain rgp1, stronger effect = lower value 1.03 | locus YDR159W, strain sac3, stronger effect = lower value 1.06 | locus YDR195W, strain ref2 1.03 | locus YDR297W, strain sur2, stronger effect = lower value 1 | locus YDR334W, strain swr1, stronger effect = lower value 1.01 | locus YDR335W, strain msn5, stronger effect = lower value 1.02 | locus YDR392W, strain spt3, stronger effect = lower value 1.03 | locus YEL003W, strain gim4, stronger effect = lower value 1.01 | locus YEL037C, strain rad23, stronger effect = lower value 1.01 | locus YEL061C, strain CIN8 (second series), stronger effect = lower value 1.01 | locus YER015W, strain faa2, stronger effect = lower value 1.01 | locus YER016W, strain bim1, stronger effect = lower value 1.02 | locus YER111C, strain swi4, stronger effect = lower value 1.01 | locus YER155C, strain BEM2 (second series), stronger effect = lower value 1.05 | locus YFR010W, strain ubp6, stronger effect = lower value 1.02 | locus YGL167C, strain pmr1, stronger effect = lower value 1 | locus YGL173C, strain kem1, stronger effect = lower value 1.02 | locus YGL227W, strain vid30, stronger effect = lower value 1.01 | locus YGL240W, strain doc1, stronger effect = lower value 1.03 | locus YGL253W, strain hxk2, stronger effect = lower value 1.01 | locus YHR013C, strain ard1, stronger effect = lower value 1.02 | locus YHR027C, strain rpn1, stronger effect = lower value 0.992 | locus YHR030C, strain SLT2, stronger effect = lower value 1.05 | locus YHR079C, strain IRE1, stronger effect = lower value 1.1 | locus YHR142W, strain chs7, stronger effect = lower value 0.995 | locus YJL092W, strain hpr5, stronger effect = lower value 1.01 | locus YJL095W, strain BCK1 (second series), stronger effect = lower value 1.01 | locus YJL095W, strain BCK1, stronger effect = lower value 1.08 | locus YJL115W, strain asf1, stronger effect = lower value 1.01 | locus YJL129C, strain trk1, stronger effect = lower value 1.01 | locus YJL154C, strain vps35, stronger effect = lower value 1.01 | locus YJL164C, strain tpk1, stronger effect = lower value 1.01 | locus YJL166W, strain qcr8, stronger effect = lower value 1.02 | locus YJL187C, strain SWE1, stronger effect = lower value 1.02 | locus YJR066W, strain TOR1, stronger effect = lower value 0.998 | locus YKL160W, strain elf1, stronger effect = lower value 1 | locus YKR026C, strain gcn3, stronger effect = lower value 1.01 | locus YKR091W, strain srl3, stronger effect = lower value 1.01 | locus YLL001W, strain dnm1, stronger effect = lower value 1.01 | locus YLL026W, stronger effect = lower value 1.01 | locus YLL041C, strain sdh2, stronger effect = lower value 0.999 | locus YLR027C, strain aat2, stronger effect = lower value 1.02 | locus YLR221C, strain rsa3, stronger effect = lower value 1.01 | locus YLR258W, strain gsy2, stronger effect = lower value 1.01 | locus YLR262C, strain YPT6 (second series), stronger effect = lower value 1 | locus YLR320W, strain mms22, stronger effect = lower value 1.02 | locus YLR342W, strain FKS1, stronger effect = lower value 1.01 | locus YLR357W, strain rsc2, stronger effect = lower value 1.01 | locus YLR370C, strain arc18, stronger effect = lower value 1.01 | locus YLR384C, strain iki3, stronger effect = lower value 0.987 | locus YML120C, strain ndi1, stronger effect = lower value 1.02 | locus YMR058W, strain fet3, stronger effect = lower value 1.01 | locus YMR125W, strain sto1, stronger effect = lower value 1.02 | locus YMR129W, stronger effect = lower value 1.01 | locus YMR205C, strain PFK2, stronger effect = lower value 1.03 | locus YMR231W, strain pep5, stronger effect = lower value 1.01 | locus YNL071W, strain lat1, stronger effect = lower value 1 | locus YNL183C, strain NPR1, stronger effect = lower value 1.02 | locus YNL209W, strain ssb2, stronger effect = lower value 1 | locus YNL248C, strain rpa49, stronger effect = lower value 1.01 | locus YNL322C, strain KRE1 (second series), stronger effect = lower value 1.01 | locus YNR049C, strain mso1, stronger effect = lower value 0.997 | locus YOR001W, strain rrp6, stronger effect = lower value 1.02 | locus YOR070C, strain gyp1, stronger effect = lower value 1 | locus YOR080W, strain dia2, stronger effect = lower value 1.01 | locus YOR083W, strain WHI5, stronger effect = lower value 0.996 | locus YOR106W, strain vam3, stronger effect = lower value 1.03 | locus YOR231W, strain MKK1, stronger effect = lower value 1.09 | locus YOR265W, strain rbl2, stronger effect = lower value 1.01 | locus YOR290C, strain snf2, stronger effect = lower value 1.01 | locus YPL051W, strain arl3, stronger effect = lower value 0.994 | locus YPL078C, strain atp4, stronger effect = lower value 1.03 | locus YPL106C, strain sse1, stronger effect = lower value 1.01 | locus YPL240C, strain hsp82, stronger effect = lower value 1.01 | locus YPL256C, strain CLN2, stronger effect = lower value 1.16
